In the library only some 19% were active in any assay of this set; here they are far more common.
IL1B secr inh – qHTS for Inhibitors of Inflammasome Signaling: IL-1-beta AlphaLISA Primary Screen; THP-1 LPS/ATP IL-1B secretion, AlphaLISA, 16 h; active compounds read low; activity change, % at 57.5 µM; 360,000 compounds, 4.7% hits; AID 743279, 2014; in the data active means activity change below about -50%; inconclusive means mostly about -30% to -49%
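Secreted IL-1B measured by AlphaLISA bead assay after 16 h compound exposure of THP-1 cells; compounds (final up to 57.5 uM) added 1 h before LPS (250 ng/mL) and ATP (1.25 mM) stimulation; lower signal means less secretion.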
TDP1 cell noCPT – qHTS for Inhibitors of human tyrosyl-DNA phosphodiesterase 1 (TDP1): qHTS in cells in absence of CPT; Potency, µM (highest dose often 46.2 µM), for the others: at the top dose activity change, negative = growth inhibition, actives largely listed as inhibitors; AID 686978, 2013; DT40 Tdp1-/- hTDP1 cells, no CPT, ATP luminescence, 48 h; 420,000 compounds, 15% hits; further: potency means the concentration at half of the fitted maximal effect; nearly all actives have a fitted effect of over 55% in size
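Stably hTDP1-transfected Tdp1-null chicken DT40 cells were treated with library compounds minus camptothecin and grown for at least 48 hr at 37 °C, after which cellular ATP was quantified by luminescence.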
HT1080NT lethal – qHTS for induction of synthetic lethality in tumor cells producing 2HG: qHTS for the HT-1080-NT fibrosarcoma cell line; HT-1080-NT fibrosarcoma viability, CellTiter-Glo ATP luminescence, 48 h; Potency, µM (doses to about 46.1 µM), for inactives: at the highest dose activity, negative = less viability, most hits filed as cytotoxic; 360,000 compounds, 1.6% hits; AID 686970, 2013;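 further: NT is the 2HG producing partner of a matched IDH1 knockdown line; potency means the concentration at half of the fitted maximal effect; 0% = DMSO-treated cells and -100% = media-only wells without cells; nearly all actives have a fitted effect of over 55% in size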
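Read-out is CellTiter-Glo luminescence after 10 minutes at room temperature, following 48 hours' compound treatment of HT-1080-NT cells (750 cells/well, RPMI, 5% FBS, 37 degrees C).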
DT40 TDP1 CPT – qHTS for Inhibitors of human tyrosyl-DNA phosphodiesterase 1 (TDP1): qHTS in cells in presence of CPT. chicken DT40 Tdp1-/-;hTDP1 cells + 20 nM CPT, ATP luminescence, 48 h. Potency, µM (top dose mostly 46.2 µM), inactives show top-dose activity change, negative = growth inhibition, usual class: inhibitors. 420,000 compounds, 12% hits. AID 686979, 2013; further: potency means the concentration at half of the fitted maximal effect; nearly all actives have a fitted effect of over 55% in size
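Chicken DT40 Tdp1-/- cells stably complemented with human TDP1 were seeded at 400 cells/well in medium containing 20 nM camptothecin, exposed to pin-transferred compounds, and grown at 37 °C for at least 48 hr. Viability was read as ATP luminescence.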
HT1080 IDH1KD tx – qHTS for induction of synthetic lethality in tumor cells producing 2HG: qHTS for the HT-1080-IDH1KD cell line; HT-1080 IDH1 knockdown viability, ATP luminescence, 48 h; Potency, µM (titrated, usually from 46.1 µM), without a hit: top-dose activity, negative = toxicity, hits mostly cytotoxic; AID 686971, 2013; 360,000 compounds, 2% hits;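 further: potency means the concentration at half of the fitted maximal effect; 0% = DMSO wells and -100% = cell-free medium wells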
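IDH1KD HT-1080 cells, 750/well, RPMI + 5% FBS; compound pinned after 2 h settling; 48 h, 37 °C; CellTiter-Glo luminescence; % activity normalised to DMSO and no-cell wells; curves fitted, classed by r2 and efficacy.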
Numbers without * were called inactive; i = inactive; u = inconclusive; x = no result given; ! = not active in a repeat; [ ] = another dose, or the depositor's remark. Unless noted, the call rests on the fitted dose curve; in most records, active means well fitted curve in the direction sought with a large enough effect; inconclusive means small, poorly fitted or top-dose-only effect, or another doubt; inactive means no such curve, though single readings can be large; an effect the other way counts as inactive or inconclusive. Unless noted, on the % scale 0 is the no-effect control and ±100 the full control effect.

SMILES	IL1B secr inh	TDP1 cell noCPT	HT1080NT lethal	DT40 TDP1 CPT	HT1080 IDH1KD tx
Cc1onc(-c2ccccc2Cl)c1C(=O)OCC(=O)c1ccc2c(c1)OCCO2	-21	15µM*	-18%	u	-20%
CN1CCCC2(CCN(C(=O)c3ccco3)CC2)C1	x	-1%	x	15%	x
CCOc1ccc(-c2cc(C(=O)N3CCN(c4cccc(C(F)(F)F)c4)CC3)c3ccccc3n2)cc1	x	4.6µM*	x	5.2µM*	x
CC#CP(=O)(OC)C(O)(CF)c1ccccc1 (centres undefined)	18	-2%	5%	7%	12%
COC(=O)[C@@]1(Cc2ccccc2)[C@H]2C(=O)N(Cc3ccccc3)C(=O)[C@H]2[C@H]2CN=C(SCc3ccc(C#N)cc3)N21	19	u	12%	u	4%
COC(=O)C1=C(c2cccc(OC)c2OC)C[C@@H]2CC[C@H]1N2C(=O)N1CCCC1	5	x	24%	21µM*	7%
CCOc1cc(CN2CCN(C(=O)Cc3ccccc3)CC2)ccc1OC	0	u	1%	-25%	-5%
CC(C)c1c(C(=O)NC(c2cccnc2)C(F)(F)F)cnn1-c1nccc(-c2cccs2)n1 (centres undefined)	x	13µM*	x	u	x
Cc1c(-c2cccc(Cl)c2)nc2ccccc2c1C(=O)N1CCC2(CC1)OCCO2	i	u	-8%	21µM*	u
O=C(CCC(=O)N1C[C@H]2C[C@@H](C1)c1cccc(=O)n1C2)NCc1cccc(C(F)(F)F)c1	18	-17%	-2%	-17%	u
Cc1cc(N2C(=O)CC(N3CCC(n4c(=O)[nH]c5ccccc54)CC3)C2=O)no1 (centres undefined)	0	u	23%	u	16%
COc1ccc(N2CCN(C(=O)CCCCCn3c(=S)[nH]c4ccc(N5CCOCC5)cc4c3=O)CC2)cc1	-22	2.9µM*	-22%	4.1µM*	-18%
CCCN(CCC)[C@@H]1CCc2c(OC)cccc2[C@@H]1C	x	15µM*	x	u	x
COCC#CCN1CCCCC1c1cccnc1 (centres undefined)	x	-6%[9.04 µM]	x	15%[9.04 µM]	x
COc1cc(C2SCC(=O)Nc3c2c(C)nn3-c2ccccc2)cc(OC)c1OC (centres undefined)	14	-9%	-4%	-20%	1%
CS(=O)(=O)c1ccc(C2=C(CNC(=O)c3cccs3)[C@H]3CC[C@@H](C2)N3Cc2ccccc2)cc1	-11	-21%	-3%	0%	-4%
OC(O)C(Cl)(Cl)Cl	x	-1%	x	-1%	x
Cc1ccc(NP(=O)(Nc2ccc(C)cc2)Oc2ccccc2)cc1	-71*	u	-15%	5%	u
CCN(CCCl)Cc1ccccc1Br	20	u	29%	16µM*	5%
O=S(=O)(NCC(c1cccnc1)N1CCN(c2ccc(F)cc2)CC1)c1ccccc1 (centres undefined)	9	21µM*	3%	12µM*	-6%
NC1CCCCC1N=Cc1c(O)n(CCc2ccc(F)cc2)c(=O)[nH]c1=O (centres undefined)	-6	18µM*	12%	u	20%
C[N+](C)(C)Cc1ccccc1	-21	0%	-1%	-5%	11%
NC1C2CN3CCN(C2)CC1(c1ccccc1)C3 (centres undefined)	-7	17%	9%	-5%	19%
Cc1c(N=Cc2c(O)n(Cc3ccccc3)c(=O)[nH]c2=O)c(=O)n(-c2ccccc2)n1C	-72*	-11%	0%	2%	-6%
CC[C@]1(C(=O)OC)[C@H]2C(=O)N(Cc3ccccc3)C(=O)[C@H]2[C@H]2CN=C(SCc3ccc(C(=O)OC)cc3)N21	19	u	4%	21µM*	-1%
SMILES	IL1B secr inh	TDP1 cell noCPT	HT1080NT lethal	DT40 TDP1 CPT	HT1080 IDH1KD tx
CC(=O)NN1C(=O)c2ccccc2NC1c1cccnc1 (centres undefined)	12	11%	1%	-6%	-2%
CSc1nn(-c2ccc(C(=O)OCC(=O)NC(=O)NC(C)C)cc2)c(=S)s1	-13	u	2%	-21%	4%
COc1ccc2c(C)c(CC(=O)N3C[C@H]4C[C@@H](C3)c3cccc(=O)n3C4)c(=O)oc2c1C	0	-4%	1%	1%	0%
O=C(CCC1CCCC1)c1c(O)c2ccccc2oc1=O	-11	4.1µM*	-1%	5.2µM*	-1%
Cc1nn(-c2ccccc2)c2c1C(c1ccc3c(c1)OCO3)SCC(=O)N2 (centres undefined)	-30	u	14%	u	-2%
COC(=O)C1=C(c2ccc(-c3ccccc3)c(F)c2)C[C@@H]2CC[C@H]1N2C(=O)NCc1ccco1	-16	6.5µM*	-24%	7.3µM*	-11%
Fc1ccc(CCNCc2ccc(Cl)c(Cl)c2)cc1	-53*	-26%	u	u	u
c1ccc(CCN2CCOCC2)cc1	x	-13%	x	-14%	x
COc1cc(/C=N/NC(=O)Cn2c([N+](=O)[O-])cnc2C)ccc1OC(=O)N(C)C	0	-6%	13%	7%	23%
O=P(Oc1ccccc1)(Oc1ccccc1)N1CCOCC1	-7	-28%	14%	5%	14%
COc1ccc2c3c([nH]c2c1)C(C)NCC3 (centres undefined)	0	u	-5%	2.6µM*	-1%
O=C(/C=C/c1ccccc1)NC(=S)N1C[C@H]2C[C@H](C1)c1cccc(=O)n1C2	-6	20%	10%	1%	9%
CCOC(=O)[C@]12Cc3c(cc(OC)c(OC)c3OC)[C@H]1N(Cc1ccccc1)C(=O)c1ccccc12	u	16µM*	-14%	u	-6%
Nc1ccccc1C(=O)OCCOc1ccccc1	-1	-26%	-4%	13%	5%[9.24 µM]
CCCCCC(=O)N[C@@H](c1ccccc1)[C@@H](O)C(=O)O[C@H]1C[C@@]2(O)[C@@H](OC(=O)c3ccccc3)C3[C@](C)(C(=O)[C@H](O)C(=C1C)C2(C)C)[C@@H](OC1OCC(O)C(O)C1O)C[C@H]1OC[C@@]31OC(C)=O (some centres undefined)	44	0.58µM*	2.6µM*	1.2µM*	1.8µM*
CN(C)C1(CNC(=O)Cc2ccccc2F)CCCCC1	-6	-1%	-1%	-6%	-10%
O=C(O)CF	x	-9%	x	-2%	x
CCC(=O)O[C@H]1CC[C@H]2[C@@H]3CCC4=CC(=O)CC[C@]4(C)[C@H]3CC[C@]12C	-72*	u	x	u	x
COc1ccc(Cl)cc1NC(=O)c1sc2nc3c(cc2c1N)N1CCC3CC1	x	-24%	x	1%	x
CCOC(=O)[C@]12Cc3ccc4ccccc4c3[C@H]1N(Cc1ccccc1)C(=O)c1ccccc12	-56*	u	-9%	u	1%
CCN(CC)C(=O)c1ccc(NC(=O)c2c(C)noc2C)cc1	0	5%	-6%	1%	1%
CC(=O)O[C@@]12CO[C@@H]1C[C@@H](O)[C@@]1(C)C(=O)[C@H](O)C3=C(C)[C@@H](OC(=O)[C@H](O)[C@@H](NC(=O)c4ccccc4)c4ccccc4)C[C@@](O)([C@@H](OC(=O)c4ccccc4)C12)C3(C)C (some centres undefined)	30	0.065µM*	0.21µM*	0.046µM*	0.013µM*
O=P(NC1CCCCC1)(Oc1ccccc1)Oc1ccccc1	-18	u	-23%	-12%	-5%
Cc1c2ccncc2c(C)c2c1[nH]c1ccccc12	-79*	1.5µM*	10µM*	2.3µM*	3.7µM*
